Sampled rows, rich in hits. Any-hit rate of the full collection: about 3.6%.
EBV LMP1 NFkB – inhibitors of Epstein-Barr LMP1-induced NF-kappaB reporter; LMP1-induced NF-kappaB luciferase reporter cells, luminescence; inhibition, % at 12.5 µM; 0.69% of 350,000 active; AID 504558; in the data active means inhibition above about 41%; inconclusive means no clear call, values can overlap the other calls
HSF1 inhib – HSF1 inhibition. AID 2098. NIH3T3-HGL HSE-luciferase, MG132-induced, luminescence 8 h; active compounds read low. activity change, negative = inhibition, % at 7.5 µM (by protocol). 0.77% of 300,000 active;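 active means more than half of replicate wells show activity change below -50%, luminescence cut by over half; inconclusive means some wells, but at most half, below -50%; inactive means no replicate well below -50%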;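 further: luciferase reports HSF-1 transcriptional activity via heat shock element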
HSF-1 act – increases HSF-1 driven luciferase reporter signal; NIH3T3-HGL HSF-1 luciferase reporter, MG132, 8 h; 100% = twice DMSO control signal; 1.7% of 300,000 active; activation, % at 9 µM;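 active means mean replicate activation of at least 50% with a set share of replicates each reaching 50%; inconclusive means only one of those two conditions met; inactive means mean below 50% and too few replicates reaching it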
TROY signal inh – blocks TROY-dependent signaling in reporter cells; inhibition, % at 10 µM; Q293 LMP1-TROYcd NF-kB luciferase reporter, 4 h; 0.98% of 360,000 active;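 active means compounds whose plate-normalised and pattern-corrected inhibition of the luciferase reporter signal at the single screening dose is 50% or more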
LGR2 antag – inhibitors of bursicon-induced Drosophila LGR2 receptor cAMP signaling | 0.35% of 380,000 active | HEK293 LGR2, CRE-luciferase, bursicon-stimulated, 4 h | AID 720647 | inhibition, % at 9.99 µM;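 active means drop in luminescence signal, shown as inhibition above about 50% in the replicate tests, limit read from the data, passing the limit was not always enough; inconclusive means probably only some replicates passing the limit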;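 further: agonist challenge used bursicon conditioned medium at about half maximal strength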
TWEAK-Fn14 inh – TWEAK-Fn14 signaling inhibition. TWEAK-stimulated Fn14 reporter cells, luciferase luminescence, 8 h. inhibition, % at 10 µM. 2% of 360,000 active; in the data active means inhibition above about 50%
Of the large screens only hits and unclear results are named; the others gave an inactive call.

COc1ccc(/C=N/Nc2cc(OC)ncn2)cc1	EBV LMP1 NFkB inconclusive, HSF-1 act 69, LGR2 antag inconclusive
Oc1ccc(Cl)cc1N=Cc1sc2ccccc2c1Cl	none
Cc1ccc(C(=O)O)cc1N1C(=O)c2cccc3c([N+](=O)[O-])ccc(c23)C1=O	none
Cc1cc(C(=O)CN2CCC(C)CC2)c(C)n1-c1ccccc1F	HSF1 inhib -73, TROY signal inh 80, TWEAK-Fn14 inh 82 (no result: LGR2 antag)
Cc1cc(C)cc(C(=O)NC(=S)Nc2ccc(-c3cc4ccccc4oc3=O)cc2)c1	TROY signal inh 57
Cc1cccc2c3nc4ccccc4nc3n(C)c12	TWEAK-Fn14 inh 54 (no result: EBV LMP1 NFkB)
Cc1noc(C)c1NC(=O)Nc1ccc2c(c1)C(=O)N([C@@H](C)CO)C[C@@H](C)[C@@H](CN(C)S(=O)(=O)c1c(C)noc1C)O2	none (no result: EBV LMP1 NFkB, HSF1 inhib, HSF-1 act, TROY signal inh, TWEAK-Fn14 inh)
Cc1ccc(NC2=CC(=O)CC(C)(C)C2)c(N)c1	none
CO[C@H]1CN(C)C(=O)c2ccc(NC(=O)c3cc(C)on3)cc2OC[C@@H](C)N(CC2CC2)C[C@@H]1C	none (no result: EBV LMP1 NFkB, HSF1 inhib, HSF-1 act, TROY signal inh, TWEAK-Fn14 inh)
CN(C)c1ccc(C(=O)N2CCCC(N3CCN(Cc4ccc5c(c4)OCO5)CC3)C2)cc1 (stereo unspecified)	none
COc1cccc(C(=O)COC(=O)C(C)N2C(=O)C3C4C=CC(C4)C3C2=O)c1 (stereo unspecified)	HSF-1 act 57
CCn1c(SCC(=O)N2CCN(c3ccccc3)CC2)nc2c(c1=O)SC(C)C2 (stereo unspecified)	none
CC[n+]1c(/C=C/N(C)c2ccccc2)n(-c2ccccc2)c2ccc(-c3nc4ccccc4s3)cc21	EBV LMP1 NFkB 51, TROY signal inh 64, TWEAK-Fn14 inh 107 (no result: LGR2 antag)
CCOc1cccc(-c2nc3cc(C)ccc3o2)c1	none (no result: LGR2 antag)
Cc1nc(Nc2ccc(Cl)cc2)c2nnn(Cc3ccccc3)c2n1	none
COc1cccc(OC)c1C(=O)NCCSC1CCCCC1	EBV LMP1 NFkB 59
O=C(c1ccco1)N1CCN(c2nc(C3CC3)nc3c2nnn3Cc2ccccc2Cl)CC1	none (no result: LGR2 antag)
COc1ccccc1N(Cc1ccccc1)S(=O)(=O)c1cccc(C(=O)Nc2ccc(C)cn2)c1	TWEAK-Fn14 inh 53
CC(=O)N1CCc2cc(S(=O)(=O)C(C)CC(=O)NCc3ccc(C)o3)ccc21 (stereo unspecified)	none
C[C@@H]1CN([C@@H](C)CO)C(=O)Cc2cc(NS(=O)(=O)c3ccc(F)cc3)ccc2O[C@@H]1CN(C)C(=O)Nc1ccc(F)cc1	none (no result: EBV LMP1 NFkB, HSF1 inhib, HSF-1 act, TROY signal inh, TWEAK-Fn14 inh)
C=CCOc1ccccc1CN(C(=O)CCl)c1ccc2c(c1)OCO2	HSF1 inhib -93
Cc1ccc(/C=C2\SC(=S)N(CCCC(=O)NNC(=O)c3ccccc3O)C2=O)cc1	EBV LMP1 NFkB 55, HSF1 inhib -52, TROY signal inh 69, TWEAK-Fn14 inh 87
CC(=O)N1CC(=O)N2[C@H](C1)[C@H](c1ccc(-c3ccncc3)cc1)[C@@H]2CO	none (no result: EBV LMP1 NFkB, HSF1 inhib, HSF-1 act, TROY signal inh, TWEAK-Fn14 inh)
O=C(/C=C/c1cnc2ccccc2n1)NC12CC3CC(CC(C3)C1)C2	HSF1 inhib -71.3, TROY signal inh 70.5, TWEAK-Fn14 inh 72.7
Cc1cccc(C(=O)Nc2cccc(C(=O)N/N=C/c3ccccn3)c2)c1	none
CCOCCCNC(=O)c1cc(C)nn1-c1ccccc1	HSF1 inhib -72
CCOC(=O)C(=NC1CCCCC1)NNc1cccc(C(F)(F)F)c1	none
C[C@H](CO)N1C[C@H](C)[C@@H](CN(C)S(C)(=O)=O)Oc2ccc(NS(=O)(=O)c3cn(C)cn3)cc2CC1=O	none (no result: EBV LMP1 NFkB, HSF1 inhib, HSF-1 act, TROY signal inh, TWEAK-Fn14 inh)
CC(C)(C)c1nc(N2CCN(C(=O)c3ccco3)CC2)c2nnn(Cc3ccccc3)c2n1	HSF1 inhib -70 (no result: LGR2 antag)
C[C@@H]1CN([C@H](C)CO)S(=O)(=O)c2ccc(-c3ccc(C(=O)N(C)C)cc3)cc2O[C@H]1CN(C)C(=O)C1CCCCC1	none (no result: EBV LMP1 NFkB, HSF1 inhib, HSF-1 act, TROY signal inh, TWEAK-Fn14 inh)
CN1c2ccc(-c3ccccc3F)cc2[C@@H]2[C@@H](CCN2C(=O)CN2CCOCC2)[C@@H]1CO	none (no result: EBV LMP1 NFkB, HSF1 inhib, HSF-1 act, TROY signal inh, TWEAK-Fn14 inh)
CCC(=O)N1C[C@H](O)COC[C@@H]2O[C@H](CC(=O)NCC3CCCCC3)CC[C@H]21	none (no result: EBV LMP1 NFkB, HSF1 inhib, HSF-1 act, TROY signal inh, TWEAK-Fn14 inh)
Nc1nc(SCc2ccc(Cl)cc2Cl)ns1	none (no result: LGR2 antag)
Cc1ccccc1Cn1cnc2c(cnn2C(C)(C)C)c1=O	none
CCC(=O)N1CCN(c2ccc(NC(=O)COc3ccccc3Cl)cc2)CC1	none (no result: LGR2 antag)
Cn1ccnc1SCC(=O)c1ccc2ccccc2c1	HSF-1 act 213
C[C@@H]1CN([C@H](C)CO)C(=O)c2cc(C3=CCCCC3)cnc2O[C@@H]1CN(C)S(C)(=O)=O	none (no result: EBV LMP1 NFkB, HSF1 inhib, HSF-1 act, TROY signal inh, TWEAK-Fn14 inh)
CCN(C(=O)c1cc2c(=O)[nH]c3ccc(C)cc3c2s1)c1ccccc1F	HSF-1 act 58
Cc1nn(-c2ccccc2)c(N)c1C(O)(CSc1nccn1C)C(F)(F)F (stereo unspecified)	HSF1 inhib -91 (no result: LGR2 antag)
O=C(O)c1nccnc1C(=O)NCCc1c[nH]c2ccccc12	none
COc1cc(NS(=O)(=O)c2ccc(NC(=O)/C=C/C(=O)O)cc2)nc(OC)n1	HSF1 inhib -72
C[C@H](CO)N1C[C@H](C)[C@H](CN(C)C(=O)Nc2ccccc2)Oc2ccc(NC(=O)Nc3cccc4ccccc34)cc2C1=O	none (no result: EBV LMP1 NFkB, HSF1 inhib, HSF-1 act, TROY signal inh, TWEAK-Fn14 inh)
Cc1ccc(S(=O)(=O)c2ccc([N+](=O)[O-])cn2)cc1	EBV LMP1 NFkB 60, HSF1 inhib -84, TROY signal inh 59, LGR2 antag 65, TWEAK-Fn14 inh 68
C/C(N)=C(/C#N)C(=O)CSc1nnc(Nc2ccccc2)s1	HSF-1 act 55
O=C(C1CCCN(S(=O)(=O)Cc2ccccc2)C1)N1CCc2ccccc21 (stereo unspecified)	HSF1 inhib -57.8 (no result: LGR2 antag)
O=c1c2c(nc3cc(-c4ccc(F)cc4)[nH]n13)CCCC2	TROY signal inh 56, LGR2 antag inconclusive, TWEAK-Fn14 inh 80
Cc1ccccc1-c1cnc2c(c1)C(=O)N([C@H](C)CO)C[C@H](C)[C@@H](CN(C)CC1CCOCC1)O2	none (no result: EBV LMP1 NFkB, HSF1 inhib, HSF-1 act, TROY signal inh, TWEAK-Fn14 inh)
COc1cc(Br)cc(/C=C/c2ccc3cccc(O)c3n2)c1O	HSF-1 act 85
COc1ccc(N=C2C(=Nc3ccc(OC)cc3)N(c3ccc(N(C)C)cc3)C(=S)N2c2ccc(OC)cc2)cc1	HSF-1 act 63
Cc1cc(C(=O)CN2C(=O)NC3(CCCCC3)C2=O)c(C)n1Cc1ccco1	HSF-1 act 89
CN(C)c1ccc2nc3ccc(=[N+](C)C)cc-3sc2c1	none (no result: LGR2 antag)
Cc1ccc2nc(NC(=O)c3ccc(OCC4CCCO4)cc3)sc2c1 (stereo unspecified)	HSF-1 act 57, TWEAK-Fn14 inh 90
CN1CCN(C(=O)C[C@@H]2CC[C@H]3[C@@H](COC[C@H](O)CN3CC3CC3)O2)CC1	none (no result: EBV LMP1 NFkB, HSF1 inhib, HSF-1 act, TROY signal inh, TWEAK-Fn14 inh)
Fc1ccccc1-c1nc2nc3ccccc3nc2n1CC1CCCO1 (stereo unspecified)	HSF-1 act 62.6
CC(=O)n1cc(CO)c2ccccc21	none
CC1=C(C(=O)OCc2ccc3c(c2)OCO3)C(c2ccc(Cl)cc2)NC(=O)N1 (stereo unspecified)	EBV LMP1 NFkB 81, TROY signal inh 70, TWEAK-Fn14 inh 94
CNC(=O)C[C@H]1CC[C@H]2[C@H](COc3ccc(NC(=O)Nc4c(C)noc4C)cc3C(=O)N2C)O1	none (no result: EBV LMP1 NFkB, HSF1 inhib, HSF-1 act, TROY signal inh, TWEAK-Fn14 inh)
CN1C/C(=C/c2cccnc2)C(=O)/C(=C/c2cccnc2)C1	TWEAK-Fn14 inh 64.8 (no result: HSF1 inhib, HSF-1 act)

Compound activity as filed in PubChem.
